Test results taken from PubChem BioAssay (NCI).
This is part of a sample that, as a whole, favours compounds with a hit. Of some 83,000 tested, about 20% had one in any assay.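 The endpoint reported here, percent growth, reads 100 for growth as untreated, 0 for no net growth and -100 for all cells dead.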 Activity calls are given as the source filed them. The calls were made as follows: active = growth percent below 10; inactive = the rest.

test system: NCI-H226 lung; assay: NCI-60 one-dose screen, 48 h (100 = growth as untreated, 0 = no growth, -100 = all killed); details: 10 µM unless noted

Row | SMILES | growth
1 | C[C@]12C[C@@H](CO)[C@H](O)C[C@@H]1CC[C@@H]1[C@@H]2CC[C@]2(C)[C@@H](O)CC[C@@H]12 | 102% (inactive)
2 | [Cl][Hg][c]1cc[c]([Hg][Cl])o1 | 99.1% (inactive)
3 | NC(=S)c1cn(C2OC(CO)C(O)C2O)c2ncnc(N)c12 (stereo unspecified) | -12.7% (active)
4 | COC(=O)CC[C@H](Cc1ccccc1)NC(=O)c1csc([C@@H](C[C@H](C(C)C)N(C)C(=O)[C@@H](NC(=O)[C@H]2CCCCN2C)C(C)C)OC(C)=O)n1 | 83% (inactive)

test system: NCI-H322M lung; assay: as above; details: 10 µM unless noted

Row | SMILES | growth
5 | O=C(CCl)c1ccc([N+](=O)[O-])o1 | 98.4% (inactive)
6 | CCCCCSC1C2C(=O)C(Br)=CC13CCNc1c(O)c4c5c(c13)=[N+]2CCC=5C=N4 (stereo unspecified) | 2.94% (active)
7 | COc1ccc(C/C(C)=C(\c2ccc(OCCN3CCOCC3)cc2)c2ccc(OC(=O)Cc3ccccc3)cc2)cc1 | -8.3% (active)
8 | Cn1cc(-c2csc(-c3cn(CCCCN4CCCCC4)c4ccc(F)cc34)n2)c2cccnc21 | 81.5% (inactive)
9 | COc1ccc2c(c1)c(-c1nc(-c3cn(C)c4ncccc34)cs1)cn2CCCCN1CCCCC1 | -31.4% (active)
10 | C[n+]1c(/C=C/c2ccc(N(CCCl)CCCl)cc2)sc2ccccc21 | 95% (inactive)
11 | C=CC[Se]C(=O)c1ccccc1OC(C)=O | -17% (active)
12 | CC(=O)OC1CCC2C3CCC4=C/C(=N/OC(=O)c5ccc(N(CCCl)CCCl)cc5)CCC4(C)C3CC(C)C12 (stereo unspecified) | 91.7% (inactive)
13 | CCCCCCCC[n+]1ccc2ccccc2c1 | 99.2% (inactive)
14 | Cn1cccc1C1CC(=O)N(CCC[Se]C#N)C1=O (stereo unspecified) | 11.1% (inactive)
15 | C[Se]C(=O)c1ccccc1OC(C)=O | 91.4% (inactive)
16 | O=C1Nc2ccccc2C2c3cccn3-c3ccccc3CN12 (stereo unspecified) | 91.5% (inactive)
17 | CCOC(=O)[C@@H](C)C[C@H](Cc1ccccc1)NC(=O)c1csc([C@@H](C[C@H](C(C)C)N(C)C(=O)[C@H](CCC(C)C)NC(=O)[C@H]2CCCCN2C)OC(C)=O)n1 | 28.2% (inactive)
18 | COC(=O)[C@H](C[C@H](Cc1ccccc1)NC(=O)c1csc([C@@H](C[C@H](C(C)C)N(C)C(=O)[C@@H](NC(=O)[C@H]2CCCCN2C)C(C)C)OC(C)=O)n1)NC(=O)OCc1ccccc1 | 44.7% [8.5 µM] (inactive)
19 | CC1(C)N=C(N)N=C(N)N1c1ccc(OCCCNC(=O)Nc2ccc(S(=O)(=O)F)cc2)c(Cl)c1 | 52.5% (inactive)
20 | O=C(CN1CCN(C(=O)c2ccco2)CC1)Nc1ccc(Cl)cc1C(=O)c1ccccc1Cl | 98.2% (inactive)
21 | Cc1cc(N(CCCl)CCCl)ccc1C=Nc1ccccc1-c1ccccc1 | 101% (inactive)
22 | Cn1cc(-c2csc(-c3cn(CCN4CCOCC4)c4ccccc34)n2)c2cccnc21 | 84.8% (inactive)
23 | CCOC(=O)[C@@H](C)C[C@H](Cc1ccccc1)NC(=O)c1csc([C@@H](C[C@H](C(C)C)N(C)C(=O)[C@H](CC)NC(=O)[C@H]2CCCCN2C)OC(C)=O)n1 | 43.1% (inactive)

Row | SMILES | growth
24 | ClC1=C(Cl)C(Cl)(C2(Cl)C(Cl)=C(Cl)C(Cl)=C2Cl)C(Cl)=C1Cl | 98.3% (inactive)
25 | O=C([O][Hg][CH2]C1OCCOC1[CH2][Hg][O]C(=O)c1ccccc1)c1ccccc1 (stereo unspecified) | 116% (inactive)
26 | COc1ccc([As]=[As]c2ccc(OC)c(NCS(=O)(=O)O)c2)cc1NCS(=O)(=O)O (stereo unspecified) | 95.6% (inactive)
27 | [Cl][Hg][n]1c(-c2ccco2)nc2ccccc21 | 98.8% (inactive)
28 | CCC[CH2][Sn]([CH2]CCC)([CH2]CCC)[O]c1ccc(Cl)cc1Cl | -80.1% (active)
29 | NC(CCl)CCl | 102% (inactive)
30 | CN1CCC(c2c[nH]c3ccccc23)C1 (stereo unspecified) | 118% (inactive)
31 | CCCCCCCCCCCCCCCCCC1OC[C@@H](COC(=O)O[C@@H](C(=O)O[C@H]2C[C@@]3(O)[C@@H](OC(=O)c4ccccc4)[C@@H]4[C@]5(OC(C)=O)CO[C@@H]5C[C@H](O)[C@@]4(C)C(=O)[C@H](OC(C)=O)C(=C2C)C3(C)C)[C@@H](NC(=O)c2ccccc2)c2ccccc2)O1 (stereo partly specified) | 55.7% (inactive)
32 | CC1=C([Te]c2ccc(O)cc2)C(=O)c2ccccc2C1=O | 22.3% (inactive)
33 | O=C1NC(=O)C(=Cc2cn(CCCCCCn3c4ccccc4c(=O)c4ccccc43)c3ccccc23)C(=O)N1 | 85.8% (inactive)
34 | CC(C)OC(=O)[C@H](C)NP(=O)(Oc1ccccc1)C1CCCN(O)C1=O (stereo partly specified) | 84.6% (inactive)
35 | CCCCCCC(=O)NC1=C(N2CC2)C(=O)C(NC(=O)CCCCCC)=C(N2CC2)C1=O | 79.5% (inactive)
36 | COc1ccc(/C=C\c2cc(OC)c(OC)c(OC)c2)cc1NS(=O)(=O)c1ccc(Cl)cc1 | 73.1% (inactive)
37 | CC[C@H](C)[C@H](NC(=O)[C@H]1CCCCN1C)C(=O)N(C)[C@H](CC(=O)c1nc(C(=O)N[C@@H](Cc2ccccc2)C[C@H](C)C(=O)O)cs1)C(C)C | 107% (inactive)
38 | C[C@]12C[C@@H](CO)[C@H](O)C[C@@H]1CC[C@@H]1[C@@H]2CC[C@]2(C)[C@@H](O)CC[C@@H]12 | 91.1% (inactive)
39 | [Cl][Hg][c]1cc[c]([Hg][Cl])o1 | 96.9% (inactive)
40 | NC(=S)c1cn(C2OC(CO)C(O)C2O)c2ncnc(N)c12 (stereo unspecified) | -17% (active)
41 | COC(=O)CC[C@H](Cc1ccccc1)NC(=O)c1csc([C@@H](C[C@H](C(C)C)N(C)C(=O)[C@@H](NC(=O)[C@H]2CCCCN2C)C(C)C)OC(C)=O)n1 | 51% (inactive)
